# Compounds with a hit are over-represented: about 12% of the library has one in this group of screens.
# WT yeast gro inh: growth inhibition of WT yeast, mitochondrial fusion screen | inhibition, % at 10 µM | mitochondrial fusion phenotypic screen, WT strain | 190,000 tested, 2.1% active; in the data active = inhibition above about 58%; tested in S. cerevisiae
# L major viab: reduces viability of Leishmania major promastigotes; resazurin fluorescence viability; 200,000 tested, 9% active; AID 1063; inhibition, % at 10 µM; in the data active = inhibition above about 50%;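 also: promastigotes grown with compound for 44 hours at 28 °C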
# Calpain2 inh: calpain II (pig) inhibition. 220,000 tested, 0.37% active. purified calpain II, fluorogenic peptide substrate, 30 min. inhibition, % at 16 µM;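 active = inhibition above about 50%, limit read from the data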
# ROMK mod: human ROMK K+ channel modulation, primary screen; P48048; Tet-inducible ROMK, thallium flux fluorescence; actives lie on both sides; B-score at 10 µM; 130,000 tested, 2% active; AID 1918;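 active = signal ratio slope over the read window, or its plate-corrected B-score, at least 3 SD from the plate mean, either direction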;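 also: B-score of the F/F0 ratio slope over 7 to 12 s after thallium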
# Target sequence (P48048 whole entry, looked up): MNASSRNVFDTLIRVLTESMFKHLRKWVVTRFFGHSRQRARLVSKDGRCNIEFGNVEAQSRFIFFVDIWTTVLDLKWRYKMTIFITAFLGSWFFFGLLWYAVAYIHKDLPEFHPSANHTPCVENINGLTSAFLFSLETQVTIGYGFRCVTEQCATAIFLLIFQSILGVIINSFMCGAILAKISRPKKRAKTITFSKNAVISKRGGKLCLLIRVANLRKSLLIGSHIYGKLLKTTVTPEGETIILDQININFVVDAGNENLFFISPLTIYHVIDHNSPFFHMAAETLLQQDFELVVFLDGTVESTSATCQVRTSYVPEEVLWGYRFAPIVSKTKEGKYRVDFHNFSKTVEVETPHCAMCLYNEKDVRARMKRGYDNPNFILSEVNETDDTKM
# Cl transport mod: KCC2 (human) Cl- transport modulation | 190,000 tested, 2.2% active | KCC2 cells, thallium flux FluoZin-2 fluorescence | B-score of Tl+ flux slope (higher = more flux/activation; lower = inhibition) at 10 µM | Q9H2X9;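 active = thallium flux slope and its plate-corrected score both differing from the plate sample mean at a set confidence after two filtering rounds, in either direction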;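 also: slope of fluorescence scaled to starting intensity during 10 to 20 s after thallium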
# L major 1uM: blocks Leishmania major promastigote growth at 1 uM, repeat screen. shares compounds with L major viab. L. major promastigote growth, resazurin fluorescence, 48 h. inhibition, % at 1 µM. 1,100 tested, 13% active;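 active = inhibition above about 50% in both repeat tests, limit read from the data; inconclusive = one repeat under the set limit, the other over it; inactive = both repeats under the set limit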
# KCC2 secondary: KCC2 (human) modulation, secondary assay; HEK293-KCC2, thallium flux, FluoZin2 fluorescence; active compounds read high; 3,700 tested, 15% active; shares compounds with Cl transport mod; AID 1713; normalised thallium flux (F/F0 slope) at 10 µM;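 active = thallium flux slope above the same plate's solvent-only control mean plus 3 SD; inconclusive = the two replicate wells disagree; inactive = no significant difference from solvent-only control wells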
# KCC2 bumet counter: thallium flux persisting under bumetanide in KCC2 cells, counter-screen secondary assay | shares compounds with Cl transport mod | HEK293-KCC2 + bumetanide/ouabain, thallium flux FluoZin2; active compounds read high | normalized thallium flux at 10 µM | 3,700 tested, 49% active;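 active = thallium entry rate above the same plate's blocked-transporter control wells by more than 3 SD; inconclusive = the two repeat wells disagree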;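 also: raw slope of fluorescence over initial fluorescence between 10 and 20 s after thallium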
# KCC2 sec2: KCC2 (human) modulation, second secondary assay | shares compounds with Cl transport mod | HEK293-KCC2, thallium flux FluoZin2 fluorescence; actives lie on both sides; F/F0 rise rate, 10–20 s post-thallium | normalized thallium flux at 10 µM | 3,700 tested, 23% active | AID 1715;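 active = thallium flux slope more than 3 SD above or below the plate's solvent-only control mean, mostly below; inconclusive = the two repeat wells disagreed; inactive = no significant shift from solvent-only controls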;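 also: raw slope with 0.1% DMSO as baseline and bumetanide as block control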
# HEK293 Tl flux: acts in parental HEK cells, KCC2 counter-screen; shares compounds with Cl transport mod; HEK293 parental cells, thallium flux FluoZin2, ouabain; baseline-ratio fluorescence slope, 10–20 s after thallium; thallium flux rate (normalised fluorescence) at 10 µM; 3,700 tested, 46% active;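 active = thallium flux rate significantly above the same plate's solvent-only control wells, beyond their mean plus 3 SD; inconclusive = the two replicate wells gave conflicting results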
# KCC2 ouabain: confirmation of human KCC2 modulators with ouabain | raw Tl+ flux slope (below DMSO = inhibition, above = activation) at 10 µM | shares compounds with Cl transport mod | 3,700 tested, 48% active | HEK293-KCC2, thallium flux FluoZin2 fluorescence; bidirectional: low = inhibitor, high = activator;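 active = thallium flux slope beyond 3 SD from same-plate DMSO control mean in most replicates, usually higher, sometimes lower; inconclusive = repeat tests gave conflicting results; inactive = no significant difference from controls in most replicates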;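 also: slope of initial-normalized fluorescence between seconds 10 and 20 after thallium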
# HEK counter2: counter-screen for KCC2 modulators: effect in parental HEK293 cells. shares compounds with Cl transport mod. thallium flux FluoZin-2 fluorescence slope. thallium flux slope at 10 µM. 3,700 tested, 33% active;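 active = thallium flux slope above the same plate's solvent-control mean plus 3 SD in both duplicate wells; inconclusive = duplicate wells that disagreed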;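 also: run without ouabain in cells lacking the KCC2 cotransporter; slope of fluorescence scaled to its starting value between 10 and 20 s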
# ROMK retest: human ROMK channel modulation, retest confirmation | shares compounds with ROMK mod | ROMK thallium flux, fluorescence ratio; active compounds read low | normalized thallium flux (F/F0 slope) at 10 µM | 3,000 tested, 54% active | AID 1917;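 active = Flux at 10 µM at least 3 SD below or above vehicle control mean in one or both replicates; inconclusive = no clear call, values can overlap the other calls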
# Numbers without * were called inactive; i = inactive; ? = inconclusive; · = no result shown.
SMILES,WT yeast gro inh,L major viab,Calpain2 inh,ROMK mod,Cl transport mod,L major 1uM,others
COc1cccc(C2C3=C(CC(C)(C)CC3=O)Nc3cc(OC)c(OC)cc32)c1 (configuration not stated),-12,3,-492,-0.13,0.47,·,
Nc1cc(C(F)(F)F)ccc1-n1cccc1,-12,-1,26,·,-0.67,·,
O=[N+]([O-])c1cc(Cl)ccc1Sc1cccc2cccnc12,-4,18,45,-0.99,-0.12,·,
O=C(COc1ccc(F)cc1)N(c1ccccn1)C1CCCCC1,6,-2,11,0.5,-0.35,·,
O=C(Nc1cccc(-c2nnn(CC(=O)N3CCc4ccccc4C3)n2)c1)C1CCC1,-3,99*,-46,-0.34,·,-2,KCC2 secondary=0.017;KCC2 bumet counter=0.0043;KCC2 sec2=?;HEK293 Tl flux=?;KCC2 ouabain=0.014*;HEK counter2=0.01
CC12CCCCN1CCCc1c2[nH]c2ccccc12 (configuration not stated),-3,64*,15,0.17,8.2*,-2,KCC2 secondary=?;KCC2 bumet counter=0.0044;KCC2 sec2=0.029;HEK293 Tl flux=0.0077;KCC2 ouabain=?;HEK counter2=0.011
COc1ccc(C(=O)N(C)C2CCN(C)CC2)cc1S(=O)(=O)Nc1cc(Cl)ccc1Cl,·,·,-21,·,0.18,·,
O=C(CN1CCN(CCN2C(=O)c3cccc4cccc(c34)C2=O)CC1)c1ccc(F)cc1,19,37,-88,·,·,·,
CC(C)(C)c1cc(C(=O)NCc2cc(F)cc3c2OCOC3)n(Cc2ccccc2)n1,·,·,1,·,-0.9,·,ROMK retest=0.08
CCCCCNC(=O)c1c(N)n(/N=C/c2ccco2)c2nc3ccccc3nc12,·,·,·,-0.16,·,·,
COc1ccccc1N1CCN(CC(=O)Nc2ccc(-n3cnnn3)cc2)CC1,-7,-4,-21,-0.81,1.1,·,
O=C(c1coc(=O)c2ccccc12)N1CCN(Cc2ccccc2)CC1,5,-4,-1,0.52,-0.12,·,
Cc1nc2ccccc2n1CC(=O)N1CC(=O)Nc2ccccc21,24,-5,10,·,0.27,·,
COC(=O)CN1C(c2cccc(Cl)c2)=Nc2ccc(Cl)cc2C1c1ccccc1 (configuration not stated),76*,60*,6,·,-0.2,29,ROMK retest=0.055*
COC(=O)c1ccc2c(c1)C(C)(C)C(/C=C/c1ccc(OC)c(OC)c1OC)=[N+]2C,11,101*,i,·,-1.3,101*,ROMK retest=0.058*
Cc1ccc(S(=O)(=O)N2CCC(=O)N(C(COCc3ccc(C(F)(F)F)cc3)Cc3ccccc3)CC2)cc1 (configuration not stated),11,73*,28,-6.7*,1.7,-9,ROMK retest=0.075
CC(C)CCn1c(O)c(N=Nc2ccccn2)c2ccccc21,68*,69*,33,0.97,6.9*,-7,KCC2 secondary=0.0092;KCC2 bumet counter=0.021*;KCC2 sec2=0.035;HEK293 Tl flux=?;KCC2 ouabain=?;HEK counter2=0.013
S=c1sc2c(Cl)ncnc2n1-c1ccccc1,-6,87*,-19,0.023,-4.3*,30,KCC2 secondary=0.0058;KCC2 bumet counter=0.0046;KCC2 sec2=0.033;HEK293 Tl flux=0.0073;KCC2 ouabain=0.019;HEK counter2=0.01
COCCCn1[nH]c2c3c(ccc2c1=O)C(=O)c1ccccc1C3=O,14,94*,4,·,·,7,KCC2 secondary=0.005;KCC2 bumet counter=?;KCC2 sec2=0.03;HEK293 Tl flux=0.008;KCC2 ouabain=0.019;HEK counter2=0.012
Cc1c(O)ccc(/C(Cc2ccc3ccccc3n2)=N\O)c1O,-9,59*,-6,·,-4.9*,-10,KCC2 secondary=0.008;KCC2 bumet counter=0.0039;KCC2 sec2=0.029;HEK293 Tl flux=0.0064;KCC2 ouabain=0.015*;HEK counter2=0.0095
Cc1ccc(OCCOCCNC(C)C)c(Br)c1,9,90*,-3,·,-0.99,·,
Cc1csc(N(C(=O)c2cccc(S(=O)(=O)N(C)C)c2)c2ccccc2)n1,0,0,-5,·,0.36,·,
c1ccc(Sc2cccc3ccccc23)c(CNC2=NCCN2)c1,67,99*,-26,-3.1*,-0.033,-11,ROMK retest=0.058*
CCCS(=O)(=O)NCc1ccc2c(c1)cc(C)n2C,7,-6,16,-0.61,0.23,·,
CCCCCCCCC[n+]1cccc2c3ccccc3ccc21,54,101*,-21,-5.7*,·,101*,ROMK retest=0.042*
SMILES,WT yeast gro inh,L major viab,Calpain2 inh,ROMK mod,Cl transport mod,L major 1uM,others
COc1ccc(S(=O)(=O)N2CCN(Cc3c[nH]c4ccccc34)CC2)cc1,9,-4,-4,·,-0.56,·,
O=C(OCC(=O)N1N=C(c2ccc(Cl)cc2)CC1c1ccco1)c1ccccc1O (configuration not stated),43,20,-255,-0.36,·,·,
COC1=C(N)C(=O)c2nc(-c3nc(C(=O)O)c(C)c(-c4ccc(OC)c(OC)c4O)c3N)ccc2C1=O,-25,65*,3,·,0.56,19,ROMK retest=0.057*
Cc1cccc(NC(=O)CCc2c(C)nc3ncnn3c2C)n1,-2,-6,19,-2.3,-0.34,·,
Cc1sc2c(c1C)c(=O)nc1n2Cc2ccccc2-1,-7,82*,-346,-0.096,·,1,KCC2 secondary=0.0087;KCC2 bumet counter=0.0062;KCC2 sec2=0.03;HEK293 Tl flux=0.008;KCC2 ouabain=0.019;HEK counter2=0.011
Cc1ccc(CN2CCN(CC(=O)O)C2=O)cc1,7,-4,3,-0.24,-0.28,·,
CCOc1ccc2noc3c2c1C(=O)c1ccccc1-3,15,3,-7,·,·,·,
NS(=O)(=O)c1ccc(NC(=O)COC(=O)CCc2ccccc2)cc1,·,·,23,·,1.5,·,
CCCCn1c(=S)[nH]c2ccc(N3CCOCC3)cc2c1=O,-15,-5,-445,0.47,12*,·,KCC2 secondary=0.014*;KCC2 bumet counter=0.031*;KCC2 sec2=0.034;HEK293 Tl flux=0.03*;KCC2 ouabain=0.032*;HEK counter2=0.016*
COc1cc(NC(C)CCCN)c2ncccc2c1Oc1ccccc1 (configuration not stated),21,101*,12,-3.6*,0.46,101*,ROMK retest=0.065*
CCCCCNC(=O)Cc1cc(=O)[nH]c(=O)[nH]1,2,-8,-3,·,0.38,·,
